PubChem BioAssay (NCI)
This is part of a sample that, as a whole, favours compounds with a hit. Of some 83,000 tested, about 20% had one in any assay.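 Activity criterion: percent growth below 10, measured after cells in 96-well plates were exposed to a single compound concentration for 48 hours.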 Values without a mark were called inactive. Active and inactive are the calls of the source.

Assays:
Assay in all cases: NCI-60 one-dose screen, 48 h (100 = growth as untreated, 0 = no growth, -100 = all killed)
Conditions in all cases: 10 µM unless noted
[1] = system: NCI-H23 lung
[2] = system: NCI-H226 lung
[3] = system: HOP-62 NSCLC
[4] = system: NCI-H460 lung
[5] = system: HOP-92 NSCLC
[6] = system: NCI-H522 lung
[7] = system: A549/ATCC NSCLC
[8] = system: 786-0 renal
[9] = system: COLO 205 colon
[10] = system: NCI-H322M lung

| Structure (SMILES) | growth [1] | growth [2] | growth [3] | growth [4] | growth [5] | growth [6] | growth [7] | growth [8] | growth [9] | growth [10] |
| --- | --- | --- | --- | --- | --- | --- | --- | --- | --- | --- |
| OCCNCCNc1c2ccccc2nc2ccccc12 | 64.8% | 58.3% | 60.7% | 54.6% | 81.1% | 41.6% | 98.2% | 84.9% | 47.9% | – |
| C=C1C(=O)O[C@H]2[C@H]1CC/C(Cn1cc(Cc3c[nH]c4ccccc34)nn1)=C\CC[C@@]1(C)O[C@@H]21 | 37.1% | – | 76.7% | 79.7% | -8.55% (active) | -79.2% (active) | 57.9% | -9.3% (active) | -68.1% (active) | 85.1% |
| CCN(CC)CCCNc1cccc2c(SCc3ccccc3)ccnc12 | 69.3% | 89.8% | 94.8% | 72% | 26.2% | 52% | 63.7% | 72.7% | 106% | – |
| CC(C)(C)n1cc(-c2ccnc(NCCNS(=O)(=O)c3ccccc3)c2)c(-c2cccc(O)c2)n1 | 70.3% | – | 82.5% | 36.7% | 77.8% | 57.7% | 47.1% | 18.5% | 6.61% (active) | 78.1% |
| COc1ccc2nc3cc(Cl)ccc3c(N3CCN(c4nccc(Nc5ccc(Cl)cc5)n4)CC3)c2c1 | 86.4% | 99.8% | 88.1% | 67% | 34.8% | – | 76.4% | 42.2% | 95.7% | – |
| COc1ccc2nc3cc(Cl)ccc3c(N3CCN(c4ccnc(N5CCOCC5)n4)CC3)c2c1 | 46.1% | 89.2% | 71.5% | 76.5% | 56.3% | -51.4% (active) | 95.2% | 92.8% | 31.1% | – |
| COc1c2ccccc2c(OC)c2[nH]c(=O)ccc12 | -11.3% (active) | 37.1% | -13.2% (active) | -57.7% (active) | 72.9% | 71.3% | -34.2% (active) | 89.7% | 38.2% | – |
| CNc1nc(C)c(-c2nc(Nc3cccc(S(N)(=O)=O)c3)ncc2F)s1 | -18.8% (active) | 7.23% (active) | 3.17% (active) | 4.4% (active) | 38.2% | -11.7% (active) | 3.85% (active) | 2.98% (active) | -66.1% (active) | – |
| C=C1CCC2C3(C)COC(c4ccc(OC)cc4Br)OC3CCC2(C)C1/C=C/C1=CCOC1=O (stereo not drawn) | 52.7% | 63.1% | 97.3% | 65% | 84.8% | 63.8% | 58.2% | 77.6% | 118% | – |
| CCCCCCCCCCCCS(=O)CC(C)O (stereo not drawn) | 115% | 110% | 96.1% | 111% | 90.2% | 95.3% | 93% | 102% | 110% | – |
| CS(=O)(=O)c1c(Nc2ccccc2)n[nH]c1N | 105% | 105% | 109% | 110% | 85% | 100% | – | 96.7% | 105% | – |
| Cc1cc(Nc2nc(N3CCOCC3)nc3ccccc23)n[nH]1 | 80.5% | 57.7% | 78% | 68.9% | 60.7% | 40.2% | 53.3% | 49.9% | 65.4% | – |
| C#Cc1nc2ccccc2c(=O)[nH]1 | 29.9% | -58.8% (active) | -6.19% (active) | 11.1% | -45.8% (active) | -71.9% (active) | – | -64.7% (active) | -74.3% (active) | – |
| CSc1nc(NCCO)c(C#N)c(-c2cccc(N)c2)n1 | 90.5% | – | 83.7% | 99.6% | 95.7% | 87.4% | 100% | 103% | 108% | 97.6% |
| CCN(CC)CC(C)Nc1ccc([N+](=O)[O-])c2sc3ccccc3c(=O)c12 (stereo not drawn) | 33.5% | – | 46.2% | 9.64% (active) | 7.52% (active) | – | – | 16.3% | 10.8% | 26.6% |
| COc1cc(C(=O)/C=C/c2c(C)n([O-])c3ccc(C)cc3[n+]2=O)cc(OC)c1OC | 42.2% | – | 102% | 88.4% | 64.5% | -81.8% (active) | 85.8% | 74% | -36.6% (active) | 97.9% |

| Structure (SMILES) | growth [1] | growth [2] | growth [3] | growth [4] | growth [5] | growth [6] | growth [7] | growth [8] | growth [9] | growth [10] |
| --- | --- | --- | --- | --- | --- | --- | --- | --- | --- | --- |
| CN1CCN(Cc2ccc(NC(=O)c3cncc(C#Cc4c(N)ncc5ccc(C#N)cc45)c3)cc2C(F)(F)F)CC1 | 47% | – | 58.4% | -73.8% (active) | 13.9% | – | -65.6% (active) | -59.6% (active) | 21.2% | -29.2% (active) |
| Nc1nc(SCc2ccccc2)c2ncn(C3CCCC3)c2n1 | 85.7% | – | 107% | 98.8% | 106% | 76.8% | 107% | 98.8% | 116% | 103% |
| O=C(CO[N+](=O)[O-])Nc1ccc(C(=O)/C=C/c2ccc3c(c2)OCO3)cc1 | 58.1% | – | 112% | 108% | 77.3% | 97.6% | 88.9% | 109% | 113% | 108% |
| C=CC[N+]1(CC)CCN=C1CCCCCCCCCCCCCCCCC (stereo not drawn) | -92.9% (active) | – | -95% (active) | -100% (active) | -57.6% (active) | -85.2% (active) | -92.9% (active) | -98.4% (active) | -100% (active) | 27.8% |
| Cc1ccc(Nc2c(C(N)=O)cnc3ccc(-c4csc(N)n4)cc23)cc1 | 88.3% | – | 96.4% | 100% | 90.2% | 101% | 95.4% | 101% | 96.3% | 108% |
| O=c1ccc2cc3ccccc3cc2[nH]1 | 93.1% | – | 95.4% | 93.8% | 84.8% | 98.8% | 102% | 103% | 121% | 114% |
| COc1ccc2nc3cc(Cl)ccc3c(NCCNCC(O)CO)c2c1 (stereo not drawn) | 23.6% | – | 31.5% | 0.301% (active) | 13.1% | 3.19% (active) | 14.6% | 29.3% | 0.893% (active) | – |
| O=C(O)c1ccccc1Nc1cccc(S(F)(F)(F)(F)F)c1 | 96.8% | – | 88.4% | 102% | 96.1% | 61.9% | 84.2% | 110% | 104% | 101% |
| C[C@@H]1CC[C@@H]2[C@@H]1[C@H](OC(=O)/C=C/c1ccccc1)[C@]1(c3ccccc3)C[C@@H](OC(=O)CO)[C@@]2(C)O1 | 102% | – | 101% | 92% | 78.8% | 88.5% | 80.2% | 98% | 107% | 88% |
| O=S(=O)(Nc1ccc(Cl)cc1Cl)c1ccc(-c2cnc(C3CC3)o2)cc1 | 28.2% | – | 31.5% | 12.7% | 51.2% | -1.33% (active) | 26.5% | 41.4% | 4.78% (active) | – |
| CC/C=C\C[C@H](O)C/C=C1/C(=O)C=C[C@@H]1C/C=C\CCCC(=O)OC(C)C | -40.1% (active) | – | -44.2% (active) | 0.788% (active) | -0.165% (active) | -54.2% (active) | – | -50.8% (active) | -73.8% (active) | -1.62% (active) |
| CCCCN(CCCC)CCC(C)(O)c1cc2ccccc2c2ccccc12 (stereo not drawn) | 83.8% | – | 106% | 90.1% | 44.2% | 91.4% | 83.5% | 103% | 92.7% | 73.5% |
| CCCCN(CCCC)Cc1c(C)[nH]c2cc(OC)ccc2c1=O | 107% | – | 88.9% | 103% | 65.3% | 94.6% | 95.4% | 105% | 101% | 113% |
| Cc1cc(=O)oc2cc(Oc3nc(-c4ccc(Cl)cc4)cn4c(-c5ccc(Cl)cc5)cnc34)ccc12 | 78.1% | – | 99.7% | 93.3% | 91% | 95.8% | 101% | – | 97.5% | 95.9% |
| Nc1cc2ccncc2c2ccccc12 | 67.7% | – | 79.6% | 58.2% | 73.9% | 98.4% | – | 78.1% | 61.6% | 61.7% |
